PLK1 PBD inh = qHTS for Inhibitors of PLK1-PDB (polo-like kinase 1 - polo-box domain): Primary Screen; Plk1 PBD binding of FITC phosphopeptide, fluorescence polarization; actives 2.8% (n = 360,000); Potency, µM, for inactives: max response, negative = inhibition, most hits filed as inhibitors; Serine/threonine-protein kinase PLK1 (Homo sapiens), P53350; note: series mostly up to about 57 µM; % is set by controls: 0 for no effect and ±100 for the full control effect; nearly all actives have a fitted effect of over 65% in size
Target sequence (P53350 whole entry, looked up, the tested form may be a part): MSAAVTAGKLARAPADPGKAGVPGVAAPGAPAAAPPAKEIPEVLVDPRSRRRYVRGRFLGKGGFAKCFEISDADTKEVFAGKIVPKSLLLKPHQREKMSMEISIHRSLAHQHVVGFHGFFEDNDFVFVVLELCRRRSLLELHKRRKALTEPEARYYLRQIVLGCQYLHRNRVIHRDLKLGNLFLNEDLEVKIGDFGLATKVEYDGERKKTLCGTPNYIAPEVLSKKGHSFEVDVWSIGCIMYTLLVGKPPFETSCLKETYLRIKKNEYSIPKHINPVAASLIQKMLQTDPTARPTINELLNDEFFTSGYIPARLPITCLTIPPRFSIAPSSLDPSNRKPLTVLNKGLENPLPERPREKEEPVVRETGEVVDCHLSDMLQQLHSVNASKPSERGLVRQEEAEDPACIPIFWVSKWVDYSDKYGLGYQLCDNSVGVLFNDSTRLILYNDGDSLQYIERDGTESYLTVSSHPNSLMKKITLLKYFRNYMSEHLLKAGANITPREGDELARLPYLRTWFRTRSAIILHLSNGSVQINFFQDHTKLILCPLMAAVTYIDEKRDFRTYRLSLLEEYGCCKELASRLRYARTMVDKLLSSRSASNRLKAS
12-LOX inh = Primary qHTS assay for inhibitors of human arachidonate 12S-lipoxygenase (ALOX12): Round 2; Polyunsaturated fatty acid lipoxygenase ALOX12 (Homo sapiens), P18054; purified 12hLO, xylenol orange hydroperoxide absorbance; Potency, µM (top dose mostly 108 µM), for the others: top-dose activity change, negative = inhibition, usual class: inhibitors; actives 1.1% (n = 580,000); note: % is set by controls: 0 for no effect and ±100 for the full control effect
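Purified human 12hLO (150 nM final) in 25 mM Hepes, 0.01% Triton X-100, pH 7.0 was preincubated 15 min at room temperature with compound. Then 40 uM arachidonic acid was added, 30 min. Hydroperoxide was read by Fe-XO absorbance ratio 573/405 nm.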
JMJD2A Tudor inh = qHTS Assay for Inhibitors of JMJD2A-Tudor Domain; AlphaScreen JMJD2A-Tudor / H3K4me3 peptide binding; Potency, µM (doses to about 114 µM), inactives show at the top dose activity change, negative = inhibition, most hits filed as inhibitors; actives 4.4% (n = 390,000); AID 504339, 2011; note: % is set by controls: 0 for no effect and ±100 for the full control effect; nearly all actives have a fitted effect of over 50% in size
BAZ2B block = qHTS Assay for Inhibitors of BAZ2B; Bromodomain adjacent to zinc finger domain protein 2B (Homo sapiens), Q9UIF8; actives 4.4% (n = 360,000); AID 504333, 2011; Potency, µM (titrated, usually from 114 µM), inactives show at the highest dose activity change, negative = inhibition, actives largely listed as inhibitors; AlphaScreen BAZ2B-H3K14Ac peptide displacement; note: % is set by controls: 0 for no effect and ±100 for the full control effect; nearly all actives have a fitted effect of over 60% in size
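AlphaScreen displacement of biotin-H3(5-23)K14Ac peptide (50 nM final) from BAZ2B (50 nM final) in PBS pH 7.4, 0.01% Tween-20; complex preformed 30 min RT, then compounds (top 110 uM) 30 min RT, beads 20 min dark.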
G9a block = qHTS Assay for Inhibitors of Histone Lysine Methyltransferase G9a | Histone-lysine N-methyltransferase EHMT2 (Homo sapiens), Q96KQ7 | G9a H3K9 monomethylation, AlphaScreen, 2 h | Potency, µM (doses to about 102 µM), for the others: at the top dose activity, negative = inhibition, most hits filed as inhibitors | actives 8.8% (n = 350,000); note: % is set by controls: 0 for no effect and ±100 for the full control effect; nearly all actives have a fitted effect of over 75% in size
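G9a (20 nM) was preincubated 15 min with compound, then reacted 2 h at room temperature with 500 nM biotin-H3K9 peptide and 20 µM SAM. Monomethyl-H3K9 detected by AlphaScreen using anti-H3K9me1 antibody.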
HP1b binding inh = HTS for Inhibitors of HP1-beta Chromodomain Interactions with Methylated Histone Tails. AlphaScreen HP1-beta / biotin-H3K9me3 peptide binding. Potency, µM (top dose mostly 114 µM), for inactives: at the highest dose activity change, negative = inhibition, hits mostly inhibitors. actives 0.56% (n = 390,000). AID 540317, 2011; note: nearly all actives have a fitted effect of over 70% in size
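Compound inhibition of the preformed complex between 50 nM HP1-beta and 50 nM biotinylated H3K9me3 peptide was read by AlphaScreen. Buffer was PBS pH 7.4 with 0.01% Tween-20. Incubations ran 30 min at room temperature, with 10 ug/mL donor/acceptor beads.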
The depositor's hits bear a star; ? = inconclusive; / = no result given; ! = not confirmed by another sample; [ ] = remark or other dose. This is a sample that favours compounds with a hit; in the whole collection about 9% have one here. Calls come from the whole dose curve; as a rule, active = well fitted curve in the direction sought with a large enough effect; inconclusive = small, poorly fitted or top-dose-only effect, or another doubt; inactive = no such curve, though single readings can be large; an effect the other way counts as inactive or inconclusive. Potency is the fitted concentration of half-maximal effect.

SMILES	PLK1 PBD inh	12-LOX inh	JMJD2A Tudor inh	BAZ2B block	G9a block	HP1b binding inh
O=C(Nc1cccc(-c2cccc(F)c2)c1)C1CCN(Cc2ccco2)CC1	-6%	0%	-32%	?	-8%[0.501 µM]	15%
CCc1nnc(NS(=O)(=O)c2ccc(NC(=O)c3cccc(Br)c3)cc2)s1	-12%	?	-18%	-22%	-39%[59 µM]	32%
CCOC(=O)c1sc(NC(=O)Cc2ccccc2OC)nc1C	?	0%	-11%	-30%	40µM*	-4%
Cc1cc(-n2c(C)cc(C(=O)CSc3nncn3C(C)C)c2C)no1	-6%	11%	-26%	-32%	56µM*	14%
Cc1ccc(-c2cc(C(=O)Nc3ccccc3C(N)=O)c3ccccc3n2)o1	?	6.3µM*	-36%	/	/	0%
CCOC(=O)c1[nH]c(C)c(C(=O)NC2CCCCC2)c1C	-16%	435%	-10%	10%	79µM*	43%
C[N+](C)(C)C/C=C1/COCO1	3.4µM*	11µM*!	?	-2%	50µM*	-3%
COc1ccccc1-c1sc2ccccc2c1-c1ccc(OCCN2CCCCC2)cc1	-3%	/	35µM*	/	/	?
Cc1ccc2c(c1)C(c1ccncc1)=NNC(c1ccc(F)cc1)=N2	-5%	2%	-27%	?	-1%	9%
O=C(CC1CCCN(c2cn[nH]c(=O)c2)C1)N1CCN(c2ccccn2)CC1 (stereo not given)	/	41%	/	/	/	/
COc1ccccc1OCC(=O)Nc1cc(S(=O)(=O)N2CCCCC2)ccc1N1CCCCC1	-5%	?	?	79µM*	8.9µM*	-3%
CCOC(=O)c1sc(NC(=O)c2cc(-c3ccccc3C)nc3ccccc23)c(C#N)c1C	5.3µM*	?	-34%[11.4 µM]	-7%	1.6µM*	6.3µM*
O=C(CCc1ccc(S(=O)(=O)N2CCOCC2)cc1)N/N=C/c1ccc(O)c(O)c1O	11µM*	0%	79µM*	?	7.9µM*	?
COc1ccccc1NS(=O)(=O)c1ccc(NN=C2CCCCC2)c([N+](=O)[O-])c1	-6%	4%	?	8.9µM*	25µM*	?
O=c1c2cc(-c3ccccc3)sc2nc2n1N=C(c1ccccc1)CS2	-11%	?	-8%	-16%	-18%	-10%
O=C(C1CCN(S(=O)(=O)c2cccs2)CC1)N1CCN(c2ccccc2)CC1	-5%	0%	-4%	?	0%	13%
CCCn1c(SCC(=O)Nc2ccc(OCC)cc2)nnc1C(C)C	-1%	0%[57.4 µM]	-7%	-6%	8%[59 µM]	29%
O=C(CC1C(=O)NCCN1Cc1ccc(Cl)c(F)c1)NCCc1cccnc1 (stereo not given)	-14%	2%	-15%	-34%	-46%[59 µM]	8%
C=C(C)Cn1c(SCC(=O)OCc2ccccc2)nc2c1c(=O)[nH]c(=O)n2C	/	-3%	/	/	/	/
O=c1cc(-c2ccccc2)cc(-c2ccccc2)n1O	-9%	?	50µM*	35µM*	15%[12.7 µM]	7%
CC(=NNC(=S)N1CC2CCC(CC2)C1)c1cccc(C)n1	-25%	-10%	22µM*	/	/	?
COC(=O)c1ccc(NN=Nc2ccc(C)cc2)cc1	?	18µM*	32µM*	?	7.9µM*	79µM*
CCC(C)NCCCCOc1cc(C)cc(C(C)C)c1 (stereo not given)	-20%	?	8.9µM*	?	11µM*	?
COc1cccc(/C=C/C(=C2/C(=O)N(c3ccccc3)N=C2C)c2ccccc2)c1OC	2%	7%	?	4.5µM*	1.4µM*	-35%
CCc1cccc(C)c1NC(=O)CCCN1C(=O)C(c2ccccc2)Oc2cccnc21 (stereo not given)	/	-27%	5%	-15%	2%[59 µM]	37%
SMILES	PLK1 PBD inh	12-LOX inh	JMJD2A Tudor inh	BAZ2B block	G9a block	HP1b binding inh
Cc1ccc(CNc2ccc3c(c2)OCO3)cc1	-26%	/	45µM*	50µM*	?	-24%
O=C(CCCCCC(=O)N/N=C/c1cc2c(cc1[N+](=O)[O-])OCO2)N/N=C/c1cc2c(cc1[N+](=O)[O-])OCO2	/	29%	/	/	/	/
Cc1cccc(OCC2(CNCC3CCCC3)C[C@@H](O)[C@@H](O)C2)n1 (stereo not given in full)	/	-15%[176 µM]	/	/	/	/
COc1cc(-c2nn3c(Cc4ccccc4)nnc3s2)cc(OC)c1OC	27µM*	-11%	-13%	8%	?	-11%
Cc1ccc(CNC(=O)C(=O)NCC2OCCN2S(=O)(=O)c2ccc(C)cc2)cc1 (stereo not given)	-1%	/	-12%	-2%	/	19%
O=C(CSc1ncn[nH]1)Nc1nc(-c2ccccc2)cs1	-6%	13%	-20%	0%	?	37%
Cn1c(SCC(=O)Nc2ccc(Cl)cc2F)nnc1-c1ccco1	-3%	-7%	-13%	-12%	45µM*	-14%
Cc1ccc(C(=O)c2ccccc2)c(C)c1	/	8%	/	/	/	/
O=C(O)c1cccc(NC(=O)c2cn(-c3ccccc3)nc2-c2ccncc2)c1	24µM*	-8%	-31%	?	32µM*	?
CCCC1=NN2C(=N)/C(=C\c3cc(C)n(Cc4ccccc4)c3C)C(=O)N=C2S1	?	-2%	-24%	-2%	5%	50%
COc1ccc(C(=O)NC(=S)Nc2ccccc2N2CCCCC2)cc1[N+](=O)[O-]	-10%	40µM*	?	?	10%[59 µM]	?
CCC1c2nccn2CCCN1C(=O)c1nn(C)c2ccccc12 (stereo not given)	/	49%	/	/	/	/
O=C(NNC(=O)c1cccc(Br)c1)C(=O)N1CCCCC1	7%	3%	1%	-1%	11%[59 µM]	30%
COc1ccc(C2C(C(=O)OCC(=O)N3CCCCC3)CCC(=O)N2c2ccc(OC)cc2)cc1 (stereo not given)	-5%	-52%	2%	-11%	45µM*	18%
Cc1ccc(NS(=O)(=O)c2cccc(C(=O)NN3CCOCC3)c2)cc1	/	-11%	/	-15%	/	/
CCOC(=O)c1c(NC(=O)c2cc(-c3ccc(Br)cc3)on2)sc(C)c1C	/	-5%	-19%	3%	2.8µM*	-10%
C#CCOCCOCCOCCNc1nc(N2CCOCC2)nc(N2CCN(C(=O)[C@H](Cc3cc4ccccc4[nH]3)n3cc([C@@H](N)C(C)CC)nn3)CC2)n1 (stereo not given in full)	-1%	1%	?	?	?	21%
Cc1ccc(S(=O)(=O)N(C(=O)c2ccncc2)c2ccc(OC(=O)c3ccncc3)c3ccccc23)cc1	9.5µM*	-27%	40µM*	-35%	8.9µM*	-28%
COc1ccc(-c2ccc3c(c2)S(=O)(=O)c2cccc(C(=O)N4CCN(c5ccccn5)CC4)c2C3=O)cc1OC	-2%	-3%	/	/	/	/

From PubChem BioAssay
